Results published in PubChem BioAssay AID1894 (NMMLSC, 2009).
In all, about 5,900 compounds went through this assay and about 100 (1.7%) were called active. Shown is part of a subset that was picked to be rich in actives. Unmarked numbers belong to inactive results.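 Rule for the calls: active = binding response below 72% of control, or above a set upper limit, though filed actives all read lower; inactive = the rest.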

biological target: Mitogen-activated protein kinase kinase kinase 3 (Homo sapiens) (UniProt Q99759); test: MEKK3 wild-type PB1 binding to MEK5, inhibitors, confirmation, biochemical, bead multiplex flow cytometry, single concentration, wildtype (AID 1894); conditions: Alexa488-MEK5 binding to MEKK3, at 10 µM, active compounds read low;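 note: 100% = DMSO only wells and 0% = binding blocked by excess unlabeled MEK5; lower values mean stronger disruption of MEK5 binding to MEKK3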
Sequence (Q99759 whole entry, looked up): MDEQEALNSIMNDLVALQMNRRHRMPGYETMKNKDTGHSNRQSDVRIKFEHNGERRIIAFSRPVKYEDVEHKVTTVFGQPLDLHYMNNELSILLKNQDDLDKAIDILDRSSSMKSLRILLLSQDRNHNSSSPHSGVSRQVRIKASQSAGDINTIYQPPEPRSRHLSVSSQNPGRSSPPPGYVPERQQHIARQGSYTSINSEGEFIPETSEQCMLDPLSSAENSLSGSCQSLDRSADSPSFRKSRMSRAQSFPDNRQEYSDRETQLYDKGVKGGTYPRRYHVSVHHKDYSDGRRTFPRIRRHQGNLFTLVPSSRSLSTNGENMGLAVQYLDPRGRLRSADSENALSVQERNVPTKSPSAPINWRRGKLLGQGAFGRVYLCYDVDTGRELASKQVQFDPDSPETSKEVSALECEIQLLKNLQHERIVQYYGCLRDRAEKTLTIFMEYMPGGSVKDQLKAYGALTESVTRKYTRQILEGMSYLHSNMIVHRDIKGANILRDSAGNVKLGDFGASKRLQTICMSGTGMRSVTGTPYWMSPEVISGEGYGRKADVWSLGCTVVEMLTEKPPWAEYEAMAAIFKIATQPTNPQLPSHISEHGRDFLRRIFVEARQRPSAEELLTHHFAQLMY

| Structure (SMILES) | binding response (% of control) |
| --- | --- |
| Fc1ccc(-c2ccc(CNCc3ccccn3)o2)cc1Cl | 103% |
| Cc1nc2cc(S(=O)(=O)C(F)(F)F)ccc2s1 | 101% |
| COc1ccc(C(=O)C[n+]2ccc(C)cc2)cc1 | 103% |
| O=C(NCCCN1CCN(c2ccc(F)cc2)CC1)Nc1ccc([N+](=O)[O-])cc1 | 107% |
| O=C(Cc1cccc2ccccc12)Nc1ccc2oc(-c3ccccc3)nc2c1 | 102% |
| Cc1ccc(NC(=S)N(CCCN2CCCC2)Cc2cccn2Cc2ccc(Cl)cc2)cc1 | 104% |
| O=C(O)C1CCN(c2ccc([N+](=O)[O-])cc2[N+](=O)[O-])CC1 | 102% |
| COc1ccc(C2CC(=O)Nc3cc(C)c(C)cc32)c(OC)c1OC (centres undefined) | 104% |
| Cn1c(=NC(=O)CSCC(=O)N2CCOCC2)sc2ccccc21 | 86% |
| Cc1ccc(Nc2nc(CSc3nnc(-c4ccncc4)n3-c3ccccc3C)cs2)cc1 | 103% |
| O=c1[nH]c(=S)[nH]c2[nH]c(=S)[nH]c12 | 100% |
| COc1ccc(CNC(=O)C2CCN(S(C)(=O)=O)CC2)cc1 | 102% |
| Cc1ccc(C(=O)NC(=S)Nc2ccc3[nH]c(=O)[nH]c3c2)cc1C | 100% |
| CCc1nnc(NC(=O)c2sc3nc(C)cc(COC)c3c2N)s1 | 105% |
| CCOc1ccc(S(=O)(=O)NCCCn2ccnc2)cc1NC(C)=O | 97% |
| CCCc1nnc(SCC(=O)N2C(C)CCCC2C)n1CC (centres undefined) | 111% |
| CN(c1ccccc1)c1ccc(/C=c2\s/c(=C(/C#N)C(=O)C(C)(C)C)n(Cc3ccco3)c2=O)cc1 | 69% (active) |
| Cc1cc(C)nc(-n2ncc3c2CC(c2ccc(C(C)C)cc2)CC3=O)n1 (centres undefined) | 99% |
| N/C(=N\OS(=O)(=O)c1cccc([N+](=O)[O-])c1)c1ccncc1 | 104% |
| CCOC(=O)c1cc2occc2n1CC(=O)N1CCN(C(=O)c2ccco2)CC1 | 95% |

| Structure (SMILES) | binding response (% of control) |
| --- | --- |
| COc1ccc(CC(=O)N2N=C(C)CC2(O)C(F)(F)F)cc1 (centres undefined) | 98% |
| CCCCNC(=O)N1CCCC(N(C)CCc2ccc(OC)c(OC)c2)C1 (centres undefined) | 102% |
| CCN(CC)CCOCCOc1ccc(Cl)c2ccccc12 | 107% |
| Cc1ccccc1CCN(CC(=O)NC1CCCCC1)C(=O)c1csnn1 | 97% |
| CC1CCN(C2=NC(=O)/C(=C/c3cn[nH]c3-c3ccccc3)S2)CC1 | 91% |
| O=C(O)c1cccnc1NC1CCCC1 | 108% |
| COc1cccc(C2CC(c3ccccc3)=NN2S(=O)(=O)c2ccccc2)c1OC (centres undefined) | 100% |
| C=CCn1c(=S)sc2c(=O)[nH]c(C)nc21 | 107% |
| COC(=O)c1c(NC(=O)COC(=O)[C@@H](NS(=O)(=O)c2ccccc2)C(C)C)sc2c1CCC2 | 102% |
| O=C(OCC1O[C@@H](OC(=O)c2cc(O)c(O)c(O)c2)[C@@H](OC(=O)c2cc(O)c(O)c(O)c2)[C@@H](OC(=O)c2cc(O)c(O)c(O)c2)[C@@H]1OC(=O)c1cc(O)c(O)c(O)c1)c1cc(O)c(O)c(O)c1 (some centres undefined) | 1% (active) |
| COc1cc2c(cc1OC)CN(C(=O)c1ccc(S(=O)(=O)N3CCCCCC3)cc1)CC2 | 100% |
| C=CCn1c(P(C)(=O)O)nc2ccccc21 | 97% |
| O=C(NCC1CCCCC1)c1cc(S(=O)(=O)N2CCCCC2)ccc1N1CCOCC1 | 91% |
| CCOC(=O)c1c(Cc2ccc(Cl)cc2)c[nH]c1C | 107% |
| Cc1[nH]c2ccc(S(N)(=O)=O)cc2c1C | 100% |
| CC1CN(C(=O)c2ccccc2NS(=O)(=O)c2cccc([N+](=O)[O-])c2)CC(C)O1 (centres undefined) | 101% |
| O=C(COC(=O)CNC(=O)c1ccco1)Nc1ccc(F)cc1 | 103% |
| Cc1cccc(-c2ncc(CN3CCC(CO)(CCCc4ccccc4)CC3)cn2)c1 | 107% |
| c1ccc2c(c1)C(=NC1CCCCC1)NC2=NC1CCCCC1 | 104% |
| COc1ccc(S(=O)(=O)Nc2ccc3oc(C)c(C(C)=O)c3c2)cc1 | 100% |

| Structure (SMILES) | binding response (% of control) |
| --- | --- |
| Cc1nn(-c2ccccc2)c(NC(=O)c2cccs2)c(-c2ccc(Cl)cc2)c1=O | 101% |
| Cc1cn(COC/C=C/c2ccccc2)c(=O)[nH]c1=O | 105% |
| O=C(NCCCN1CCCCCC1)C1CC(=O)N(C2CCCC2)C1 (centres undefined) | 2% (active) |
| CC(C)(C)NC(=O)c1cccc(NC(=O)Cc2ccc(Br)cc2)c1 | 101% |
| CCC(C)OC(=O)C(C)Oc1ccc(-c2ccccc2)cc1 (centres undefined) | 108% |
| O=C(Nc1ccc2ccccc2c1)Nc1ccc2snnc2c1 | 105% |
| CN1CCN(/N=C/c2ccc(C#N)cc2)CC1 | 86% |
| C/C=C/c1ccc(OCCCCN2CCC(C)CC2)c(OC)c1 | 103% |
| COc1cc(-c2nc(-c3ccncc3)no2)cc(OC)c1OC | 104% |
| O=C(Nc1ccn(Cc2ccccc2)n1)c1cccc(F)c1 | 100% |
| COc1ccc(N2CCN(Cc3nnc(-c4ccccc4)o3)CC2)cc1 | 96% |
| O=c1c(/C=N/O)coc2ccc(Cl)cc12 | 101% |
| CC(C)c1ccc(C(=O)NCCCc2ccccc2)cc1 | 98% |
| O=C(Nc1cccnc1)c1cc(Cl)ccc1Cl | 106% |
| COc1cc(C)nc(N2CCCC(C(=O)NCC(C)C)C2)n1 (centres undefined) | 96% |
| C=C(C)C1CC=C(C)/C(=N\NC(=O)CNc2ccccc2OC)C1 (centres undefined) | 109% |
| COc1ccc(CCNC(=O)CSc2nnc3ccc(-c4ccncc4)nn23)cc1 | 105% |
| CC(C)CC(=O)N1CCN(Cc2ccccc2Br)CC1 | 107% |
| O=C(NCCC1=CCCCC1)c1ccc(Cl)c([N+](=O)[O-])c1 | 106% |
